The values that follow come from PubChem BioAssay AID1309 (The Scripps Research Institute Molecular Screening Center, 2008).

Out of some 1,200 compounds screened, about 130 (11%) were called active. No stated cut-off is given here; in the data, active means activation above about 120%; inactive means the rest. The list is a sample of the results.

A short description of the assay: activation of NF-kB-driven transcription – cell-based, counter-screen for STAT3 activator project (AID 1309).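 Further: reporter induced by TNF-alpha stimulation; 100% = median of stimulated DMSO wells and 0% = no signal.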 To be noted: human cells, NF-kappaB reporter activation; at 5.7 µM; active compounds read high. A general note: The purpose of a counterscreen is to sort out artefacts and off-target activity.
Take `CC(=O)Nc1ccc(NC(=O)COc2ccccc2C(=O)Nc2cccc(Cl)c2Cl)cc1`: the activation (% of control) was 102% (inactive).

Take `CN1CCN(c2ccc([N+](=O)[O-])c(Sc3nc4ccccc4[nH]3)c2)CC1`: the activation (% of control) is 102% (inactive).

As for `Cc1cccc(C(=O)Nc2nnc(Cc3c[nH]c4ccccc34)s2)c1`, the activation (% of control) was 101% (inactive).

Consider `c1ccc(-c2cn3c(n2)CCc2ccc4cccnc4c2-3)cc1`, for which the activation (% of control) is 106% (inactive).

`Cc1nc(N=C(N)N)nc2c(C)cccc12`: the activation (% of control) is 110% (inactive).

`COc1ccc(C2c3[nH]c4ccccc4c3CCN2CCCn2cccn2)cc1C` (stereo not given): the activation (% of control) was 102% (inactive).

Regarding `CCOc1ccc(C2c3[nH]c4ccccc4c3CCN2Cc2cn(CC)nc2C)cc1` (stereo not given), the activation (% of control) is 111% (inactive).

Take `Fc1ccc2nc(-c3ccccc3)nc(SCc3nnc(-c4ccccc4)o3)c2c1`: the activation (% of control) was 106% (inactive).

As to `Cn1nc(-c2ccc(Cl)cc2)c2cc(C(=O)NCc3ccco3)sc21`, the activation (% of control) was 104% (inactive).

Consider `COc1cccc(/C=C(/CC(=O)Nc2ccc(N3CCOCC3)cc2)c2nc3ccccc3s2)c1`, for which the activation (% of control) was 114% (inactive).

For `CC(C)CNC(=O)COC(=O)/C=C/c1ccccc1[N+](=O)[O-]`, the activation (% of control) was 97.8% (inactive).

Take `Cc1ccc(S(=O)(=O)Nc2nc3ccccc3nc2N2CCc3ccccc3C2)cc1`: the activation (% of control) was 107% (inactive).

On to `COc1ccc([N+](=O)[O-])cc1C1NN=C(c2cccc3ccccc23)S1` (stereo not given), for which the activation (% of control) was 114% (inactive).

On to `C/C(=N\c1nc2ccccc2n1C)c1cc(Cl)ccc1O`, for which the activation (% of control) was 99.6% (inactive).

For `COc1cccc(NC(=S)C(C#N)=C2N(C)c3ccccc3N2C)c1`, the activation (% of control) was 94.8% (inactive).

As to `COc1ccccc1C1C2=C(COC2=O)Nc2cc3c(cc21)OCO3` (stereo not given), the activation (% of control) was 166% (active).

For the compound `COC(=O)c1[nH]c2ccccc2c1NS(=O)(=O)c1ccc(OC)cc1OC`, the activation (% of control) was 104% (inactive).

On to `Oc1cccc(C2c3[nH]c4ccccc4c3CCN2Cc2cnn(-c3ccccc3)c2)c1` (stereo not given), for which the activation (% of control) was 105% (inactive).

In the case of `CCOC(=O)c1c(-c2cccc(C)c2)csc1NC(=O)c1c(-c2ccccc2)noc1C`, the activation (% of control) was 71.3% (inactive).

For `COC(=O)c1[nH]c2ccccc2c1NC(=O)CN1CCCc2ccccc21`, the activation (% of control) is 106% (inactive).

Take `CCOC(=O)CN(C)Cc1c[nH]c2ccccc12`: the activation (% of control) was 105% (inactive).

With `OC(COc1ccc2ccccc2c1)CN1CCOCC1` (stereo not given), the activation (% of control) was 107% (inactive).

For the compound `C=CCCC(=O)Nc1nc(C)c(-c2csc(Nc3ccc(Cl)cc3)n2)s1`, the activation (% of control) is 107% (inactive).

On to `COc1cc(OC)cc(C(=O)N[C@H](C(=O)Nc2nc3ccccc3[nH]2)C(C)C)c1`, for which the activation (% of control) is 138% (active).

With `COc1ccc(Cl)cc1NC(=O)c1oc(C)nc1C`, the activation (% of control) is 108% (inactive).

For the compound `O=C(NCc1ccco1)c1cccn2c(=O)c3c4c(sc3nc12)CCCC4`, the activation (% of control) is 106% (inactive).

Regarding `CCSc1nnc(-c2cc3c(s2)-c2ccccc2CC3)o1`, the activation (% of control) was 118% (inactive).

As for `O=C(C1CCN(S(=O)(=O)Cc2ccccc2)CC1)N1CCCc2ccccc21`, the activation (% of control) was 108% (inactive).

For the compound `C=CCn1c(-c2ccccc2OCC)n[nH]c1=S`, the activation (% of control) is 115% (inactive).

Turning to `Cn1cccc1C(=O)Nc1nccs1`, the activation (% of control) was 111% (inactive).

With `COc1cc(NS(=O)(=O)c2ccc(N/C=C(\C=O)c3nc4cc(Cl)ccc4o3)cc2)nc(OC)n1`, the activation (% of control) is 104% (inactive).

With `O=C(Cc1c[nH]c2ccccc12)OCCOC(=O)Cc1c[nH]c2ccccc12`, the activation (% of control) is 99.2% (inactive).

As to `COc1ccccc1-c1nnc(SCC(=O)N2CC(C)CC(C)C2)o1` (stereo not given), the activation (% of control) was 101% (inactive).

Regarding `NC(=O)CSc1c[nH]c2ccccc12`, the activation (% of control) is 102% (inactive).

In the case of `COc1ccc(-c2c3c(=O)n(C)c(=O)n(C)c3cn2-c2cccc(OC)c2)cc1`, the activation (% of control) was 103% (inactive).

As to `Cc1ccc(OCc2nnc(SC3CCc4ccccc4C3=O)n2C)cc1` (stereo not given), the activation (% of control) was 111% (inactive).

Consider `N#Cc1c(C(F)(F)F)cc(-c2ccc(Cl)cc2)nc1SCC(=O)O`, for which the activation (% of control) is 107% (inactive).

As for `Cc1cccc(N(CC(=O)N=Nc2c(O)[nH]c3ccccc23)S(C)(=O)=O)c1C`, the activation (% of control) is 103% (inactive).

Regarding `O=c1[nH]c(CSc2ncc(-c3ccc(F)cc3)n2Cc2ccco2)nc2ccccc12`, the activation (% of control) was 107% (inactive).

As for `Cc1ccc(N=Nc2c(C)[nH]n(-c3ccccc3)c2=O)cc1`, the activation (% of control) is 106% (inactive).

With `CCCS(=O)(=O)Nc1c(C(=O)O)[nH]c2ccccc12`, the activation (% of control) is 103% (inactive).

With `COc1ccc(C)cc1NC(=O)c1[nH]c(C)c(C(C)=O)c1C`, the activation (% of control) is 99.2% (inactive).

`COc1nc(N=C(N)N)nc2c(C)cccc12`: the activation (% of control) is 109% (inactive).

Turning to `COC(=O)c1[nH]c2cccc(C)c2c1NC(=O)CN1CCCc2ccccc21`, the activation (% of control) was 96.7% (inactive).

In the case of `CCn1c(SCC(=O)N/N=C/C=C/c2ccccc2[N+](=O)[O-])nnc1-c1ccccc1`, the activation (% of control) was 101% (inactive).

As for `CSc1nc(N(C)NC(=O)c2cccc(C)c2)c2ccccc2n1`, the activation (% of control) was 159% (active).

With `COc1ccccc1N1CCN(C(=O)c2cc3c(-c4ccc(Cl)cc4)nn(C)c3s2)CC1`, the activation (% of control) was 101% (inactive).

`CCNCc1cc2cc(C)ccc2[nH]c1=O`: the activation (% of control) was 101% (inactive).

Consider `Cc1cccc(C(=O)N2CCc3c([nH]c4ccccc34)C2CC(C)C)n1` (stereo not given), for which the activation (% of control) is 110% (inactive).

Turning to `N#Cc1ccccc1NC(=O)COc1c(Br)cc(Br)c2cccnc12`, the activation (% of control) is 107% (inactive).

For the compound `Cc1ccc(C2=NN(C)c3nc4ccccc4n3C2)cc1`, the activation (% of control) is 112% (inactive).

For the compound `CSCCC(NC(=O)c1ccco1)C(=O)OCC(=O)Nc1ncc(Cl)c(C)c1Cl` (stereo not given), the activation (% of control) was 97.1% (inactive).

Take `O=C1CCCN1CCCNc1ncnc2c1[nH]c1ccccc12`: the activation (% of control) was 100% (inactive).

Take `CCOC(=O)C1CCN(c2ncnc3c2oc2ccc(Br)cc23)CC1`: the activation (% of control) was 102% (inactive).

For the compound `CCCCC(=O)Nc1nc(C)c(-c2csc(Nc3ccc(Cl)cc3)n2)s1`, the activation (% of control) was 101% (inactive).

Take `O=C(Nc1cc(C(F)(F)F)ccc1Cl)c1cc(C2CC2)on1`: the activation (% of control) is 100% (inactive).

Regarding `Cc1csc2ncc(C(=O)N(Cc3ccccc3)c3ccccn3)c(=O)n12`, the activation (% of control) is 103% (inactive).

`CCOC(=O)N1CCN(CC(=O)Nc2cc(C)nn2-c2nc3ccccc3s2)CC1`: the activation (% of control) is 106% (inactive).

For the compound `CN1C(=O)/C(=C\c2cc(Br)cs2)c2ccccc21`, the activation (% of control) was 120% (inactive).

With `Cc1ccc(-c2cc(C(=O)Nc3nn[nH]n3)c3ccccc3n2)c(C)c1`, the activation (% of control) is 99.3% (inactive).

With `O=[N+]([O-])c1ccc(N2CCN(S(=O)(=O)c3ccc4ccccc4c3)CC2)cc1NCc1ccco1`, the activation (% of control) is 105% (inactive).

Turning to `O=C(O)CSCc1nc2ccccc2s1`, the activation (% of control) was 112% (inactive).

Regarding `Oc1cccc2ccc(/C=C/c3ccc(Br)s3)nc12`, the activation (% of control) was 122% (active).

`COc1ccc(/C=N/Nc2ncnc3sc4c(c23)CCCC4)cc1O`: the activation (% of control) was 110% (inactive).

For `Cc1ccc(NC(=O)c2cc([N+](=O)[O-])ccc2Cl)c(O)c1`, the activation (% of control) was 107% (inactive).

Take `Oc1c(C=Nc2cccc3nsnc23)ccc2ccccc12`: the activation (% of control) is 96.6% (inactive).

Regarding `COc1ccccc1-c1nnc(NC(=O)c2ccc3ncsc3c2)o1`, the activation (% of control) is 127% (active).

Turning to `CSc1nc2sc3c(c2c(=O)[nH]1)CCc1ccccc1-3`, the activation (% of control) was 108% (inactive).

Consider `C/C(=N\NC(=O)CNc1cccc2ccccc12)c1ccc(Br)s1`, for which the activation (% of control) is 103% (inactive).

As to `COc1ccc(NC(=O)ON=C2c3ccccc3-c3ccccc32)cc1`, the activation (% of control) is 108% (inactive).

Take `Cc1ccc(Nc2nc(-c3sc(NC(=O)c4ccccc4)nc3C)cs2)cc1`: the activation (% of control) is 102% (inactive).

`O=C(O)CS/C(=C\c1ccc(F)cc1)c1nc2ccccc2s1`: the activation (% of control) was 116% (inactive).

Regarding `Cc1nc2ccccc2cc1O`, the activation (% of control) was 98% (inactive).

For the compound `Cc1ccc(/C=N/NC(=O)COc2ccccc2-c2ccccc2)cc1`, the activation (% of control) is 155% (active).

On to `COCCCNc1nc2c(-c3cccc(C(F)(F)F)c3)nnn2c2ccccc12`, for which the activation (% of control) is 109% (inactive).
